Out of some 290,000 compounds screened, about 11,000 (3.8%) were called active. This is one part of a sample in which actives are shown more often than they occur. Unmarked numbers belong to inactive results.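 The calls were made as follows: active = mean replicate inhibition above about 79%, with every replicate also reaching it (limit read from the data); inconclusive = only one of the two criteria met; inactive = mean below limit and not every replicate reaching it.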

This assay deals with FAD-linked sulfhydryl oxidase ALR (Homo sapiens) (UniProt P55789). Description: inhibitors of human ALR sulfhydryl oxidase, primary screen, biochemical, H2O2 detection, HRP-luminol luminescence, single point (AID 485317). The following applies: purified ALR, DTT oxidation, stronger effect = higher value, concentration not given here.
FAD-linked sulfhydryl oxidase ALR (Homo sapiens), sequence (P55789 whole entry, looked up): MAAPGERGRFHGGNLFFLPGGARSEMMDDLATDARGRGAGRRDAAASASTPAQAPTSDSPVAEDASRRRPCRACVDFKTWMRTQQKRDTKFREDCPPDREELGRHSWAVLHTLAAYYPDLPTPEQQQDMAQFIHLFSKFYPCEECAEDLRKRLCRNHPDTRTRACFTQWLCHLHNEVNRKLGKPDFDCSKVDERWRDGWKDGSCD
A word on the inhibition: it is the drop in the measured response relative to a control, in per cent. Take `CCCCn1c(N)c(N(CC(C)C)C(=O)c2cccc(S(=O)(=O)N3CC(C)OC(C)C3)c2)c(=O)[nH]c1=O` (stereo not given): the inhibition was -2.1%.
For the compound `CN(C)c1ccc(CNC(=O)CN2C(=O)COc3ccc(S(=O)(=O)N4CCCC4)cc32)cc1`, the inhibition was 98.6% (active).
For `CC(=O)c1ccc(NC(=O)CSC(=S)N2CCCC2)cc1`, the inhibition was 92.8% (active).
For `CCOC(=O)c1sc(NC(=O)C2CSC3(C)CCC(=O)N23)nc1C` (stereo not given) the value was -0.227%.
Regarding `CC12CCC(=O)N1C(C(=O)NCCN1C(=O)S/C(=C\c3ccccc3F)C1=O)CS2` (stereo not given), the inhibition is -5.02%.
Consider `COC(=O)c1ccc(SCc2ccccc2)nc1`, for which the inhibition is -2.47%.
In the case of `O=C(CSCc1ccccc1)Nc1ccccc1`, the inhibition was -3.32%.
Consider `O=S(=O)(c1cccc(-c2cn3ccccc3n2)c1)N1CCCC1`, for which the inhibition is 0.842%.
For `Fc1cccc(Cl)c1CSc1ccc(-c2ccco2)nn1` the value was 98.3% (active).
The figure for `COc1ccc(CCNC(=O)C(=O)NCC2CCCN2S(=O)(=O)c2cccs2)cc1OC` (stereo not given) is -2.42%; for `O=C(NCCCN1CCOCC1)c1cnn2c(-c3ccccc3)cc(-c3ccccc3)nc12` it is 94.1% (active); for `C=CCC1=C/C(=C\c2c(N)n3nc(CC(=O)N4CCOCC4)sc3nc2=O)C=C(OC)C1=O` it is 54.3%.
On to `Cc1ccc(NCc2n[nH]c(=S)n2-c2ccccc2)cc1Cl`, for which the inhibition is 88.3% (active).
Consider `O=C(NCCc1ccc(C(F)(F)F)cc1)c1ccc2c(c1)OCO2`, for which the inhibition is -2.72%.
The figure for `C=CCn1c(Cn2nnc3ccccc32)nnc1SCC(=O)N/N=C/c1cc(Br)cc(OC)c1O` is 98.4% (active); for `CSc1ccccc1NC(=O)C(C)N1C(=O)c2ccccc2S1(=O)=O` (stereo not given) it is -4.05%.
In the case of `C=CCNC(=O)C1CC2c3ccccc3C1c1ccccc12` (stereo not given), the inhibition was -7.82%.
For `O=C(Cn1nc(Cc2cccnc2)c2ccccc2c1=O)NCC1COc2ccccc2O1` (stereo not given), the inhibition is -6%.
In the case of `COC(=O)CNS(=O)(=O)c1ccc(Cc2ccc(S(=O)(=O)NCC(=O)OC)cc2)cc1`, the inhibition was 99.2% (active).
As for `C=CCN(CC=C)CCOc1ccccc1[N+](=O)[O-]`, the inhibition is -15.8%.
Take `CCn1c(CNC(=O)c2ccc(OC)c(OC)c2)nnc1SCC(=O)Nc1ccccc1`: the inhibition was -2.46%.
Regarding `O=C(CSc1ccccn1)N1CCN(S(=O)(=O)c2ccc(Cl)cc2)CC1`, the inhibition is -0.731%.
The figure for `Cc1cccc(C(=O)N2CCCC(Nc3ccc(C(C)C)cc3)C2)n1` (stereo not given) is 97.8% (active); for `O=C(CN1C(=O)NC2(CCOc3ccccc32)C1=O)Nc1cccc([N+](=O)[O-])c1` (stereo not given) it is 13.9%.
The figure for `c1ccc2c(CCN3CCNC[C@H]3Cc3cccc4ccccc34)cccc2c1` is -14.6%; for `CCC(=O)c1cc(F)ccc1OCC(=O)Nc1ccc2c(c1)OCCO2` it is -1.15%; for `COCCCN(C(=O)CSCc1ccc(C)cc1)c1c(N)n(Cc2ccccc2)c(=O)[nH]c1=O` it is 46.2%.
The figure for `COc1ccc(Br)cc1/C=N/Nc1ccc(Cl)c(C(=O)O)c1` is 96.9% (active); for `CC(C)n1ncc2c(C(=O)NCc3ccccc3CN(C)C)cc(C3CC3)nc21` it is -20.5%; for `CCN1C(=O)[C@H]2[C@@H](c3ccc(SC4CCCCC4)c(OC)c3)N[C@@](Cc3ccccc3)(C(=O)OC)[C@H]2C1=O` it is -5.65%.
In the case of `COc1ccc(S(=O)(=O)N2CCN(CC(=O)NCC3(N4CCOCC4)CCCCC3)CC2)cc1`, the inhibition was -0.676%.
As for `O=S(=O)(c1ccccc1)N(CC(O)CN1CCCCC1)c1ccccc1` (stereo not given), the inhibition is -3.01%.
For `CC(=O)c1cccc(OCC(=O)OCC(=O)Nc2cc(S(=O)(=O)N3CCCCC3)ccc2C)c1`, the inhibition was -1.77%.
Regarding `O=c1[nH]c(-c2ccccc2)c(-c2ccccc2)[nH]1`, the inhibition is 98.6% (active).
For `O=C(Cc1ccccc1)Nc1ccc(NC(=O)c2cccnc2)cc1` the value was -3.14%.
`Cc1ccc(C)c(-n2c(SCC(=O)O)nc3sc4c(c3c2=O)CCCC4)c1`: the inhibition is 4.79%.
With `COc1ccc(Cl)cc1CSc1ncn[nH]1`, the inhibition is 3.36%.
For `COc1cc(C(=S)N2CCOCC2)ccc1O` the value was -6.46%.
As for `COc1ccc([C@H]2CC(=O)C=C(/C=C/c3ccccc3)C2)cc1`, the inhibition is 1.57%.
Regarding `O=C(CN1CCN(c2ccc(Cl)cc2)CC1)c1ccccc1`, the inhibition is 4.7%.
The figure for `CCn1c(SCC(=O)N/N=C/c2ccncc2)nc2ccccc21` is -3.78%; for `COc1ccc(NC(=O)/C(C#N)=C\c2cc(OC)c(OCc3ccc(C(=O)O)cc3)cc2Br)cc1` it is 98% (active).
For `Cc1ccc(NC(=O)c2ccc(Cl)nc2)cc1S(=O)(=O)N1CCOCC1` the value was -4.04%; for `C#CCOc1ccc(/C=C2/C(=O)NN(c3ccccc3)C2=O)cc1OC`, 66.4%; for `Nc1nnc(SCC(=O)NCC(=O)Nc2ccc(F)c(F)c2F)s1`, 1.09%.
On to `O=C(NCCc1ccco1)c1ccc(OCc2cn3ccccc3n2)cc1`, for which the inhibition was -0.605%.
Regarding `O=C(CCOc1ccccc1)NCc1ccccc1`, the inhibition is -6.56%.
For `O=C(c1cnccn1)N1CCN(S(=O)(=O)c2cccc(Cl)c2)CC1`, the inhibition was -2.25%.
The figure for `COc1ccc(C2NC(=O)c3ccccc3N2)cc1` (stereo not given) is 0.0966%; for `Cc1ccc(S(=O)(=O)N2CCN(C(=O)Cc3sc(C)nc3-c3ccc(F)cc3)CC2)c(C)c1` it is -12.2%; for `COc1ccc(OCC(=O)N2CCOCC2)cc1` it is -7.03%.
On to `O=C(NC(=S)Nc1ccc(NC(=O)c2cccs2)cc1)c1ccc([N+](=O)[O-])cc1`, for which the inhibition was -3.61%.
Turning to `CCOc1ncccc1C(=O)Nc1ccc2c(c1)OCCO2`, the inhibition is 4.02%.
For `COc1ccccc1N(CCOc1ccccc1)S(=O)(=O)c1ccccc1` the value was -0.946%.
The figure for `C=CCC[C@H](Cc1ccc(F)cc1)C(=O)OC[C@@H](Cc1c[nH]c2ccccc12)NC(=O)[C@H](CC=C)CC(=O)N[C@H](CO)Cc1ccccc1` is 1.04%.
As for `C/C(=N\NC(=O)c1cccc(N2CCCC2=O)c1)c1ccc(N)cc1`, the inhibition is 99.1% (active).
The figure for `COc1ccc(CC(=O)OC(C)C(=O)Nc2ccc(S(N)(=O)=O)cc2)cc1` (stereo not given) is -3.25%.
For the compound `COc1cc(Cl)c(C)cc1NC(=O)CSc1nnc(CN2CCCC2)o1`, the inhibition was -7.65%.
The figure for `CCC1CCC/C1=N\NC(=O)c1ccc(Cl)cc1` (stereo not given) is -14.7%.
For `CCC(CO)Oc1cc(NC(=O)c2cccc(F)c2)c2ncn(C(C)C)c2c1` (stereo not given) the value was -32.8%; for `O=c1cc(CCl)nc2scc(-c3ccccc3)n12`, 60.8%; for `CCn1c(-c2ccncc2)n[nH]c1=S`, 65.5%.
For `Cc1ccccc1NC(=O)CSc1ccc2nnc(-c3ccccn3)n2n1` the value was -1.94%.
In the case of `CC(=O)Nc1ccc(S(=O)(=O)NC(C)C(=O)OCCOc2ccc(F)cc2)cc1` (stereo not given), the inhibition was 0.524%.
The figure for `O=C(CSCC(=O)Nc1cccc([N+](=O)[O-])c1)Nc1ccccc1` is -3.46%; for `O=C(O)/C=C/C(=O)Nc1ccc(F)cc1F` it is 5.9%; for `Cc1ccc2nc(SCC(=O)NC3CCCC3)[nH]c2c1` it is 18.7%.
For `Fc1ccccc1-c1cc2cc3c(cc2cn1)OCO3`, the inhibition was 0.64%.
For `CC(C)C[C@@H](N)c1nnc(SCC(=O)c2ccc(Cl)cc2)o1` the value was 98.5% (active); for `NC(=O)c1ccsc1NC(=O)COC(=O)COc1ccc(C=O)cc1`, 0.523%.
The figure for `Cc1ccc(S(=O)(=O)N2CCCCC2)cc1NC(=O)[C@@H]1CCCN1C(=O)c1cccs1` is -6.24%.
The figure for `O=C(NCc1ccncc1)c1ccc(NS(=O)(=O)c2cccc([N+](=O)[O-])c2)cc1` is -17.6%.
For the compound `COCCNC(=S)N/N=C/c1c(C)[nH]c2ccccc12`, the inhibition was 98% (active).
For `CCN(CC(=O)NCc1ccc(F)cc1)S(=O)(=O)c1ccc(Cl)s1` the value was -4.96%; for `CCOc1ccc(NC(=O)CSc2nc3ccccc3c(=O)n2Cc2cccs2)cc1`, -4.39%.
In the case of `CCc1ccc(NC2Nc3cc(C)nn3S2)cc1` (stereo not given), the inhibition was 97.5% (active).
Take `CC1CCCCC1NC(=O)c1cc(=O)[nH]c2ccccc12` (stereo not given): the inhibition is -38.4%.
As to `CCn1nc(C(=O)Nc2ccc(N3CCOCC3)cc2)c2ccccc2c1=O`, the inhibition is -11.2%.
For `Cc1[nH]c2ccccc2c1C(=O)C(C)Sc1nnc(C2CC2)o1` (stereo not given) the value was -3.37%; for `O=C(N/N=C/c1ccc(O)c(O)c1)C1c2ccccc2Oc2ccccc21`, 99% (active); for `Cc1ccccc1C(=O)Nc1ccc(N2CCCCCC2)cc1`, 68.7%.
Regarding `O=C(OCC1O[C@@H](OC(=O)c2cc(O)c(O)c(O)c2)[C@@H](OC(=O)c2cc(O)c(O)c(O)c2)[C@@H](OC(=O)c2cc(O)c(O)c(O)c2)[C@@H]1OC(=O)c1cc(O)c(O)c(O)c1)c1cc(O)c(O)c(O)c1` (stereo not given in full), the inhibition is 98.8% (active).
Regarding `COc1cc(C(=S)NCc2ccccc2)cc(Br)c1O`, the inhibition is 88.4% (active).
As for `CN=c1scc(-c2cc(OC)ccc2OC)n1/N=C/c1c(C)[nH]c2ccccc12`, the inhibition was 15.7%.
For `CC(NC(=O)COC(=O)c1ccc2ccccc2n1)c1ccccc1` (stereo not given) the value was -0.035%; for `Cc1ccc(NC(=O)CSc2sc3c(O)cc(=O)[nH]c3c2C#N)cc1C`, 98.4% (active).
The figure for `CN(C(=O)Cn1nnc(-c2ccc(F)cc2)n1)C1CCS(=O)(=O)C1` (stereo not given) is -4.28%; for `O=C(CNC(=O)c1ccco1)NNC(=O)c1ccc(Br)cc1` it is -12.3%; for `CCOc1ccc(NC(=O)CN2CCN(CC(=O)Nc3ccc(OC)cc3)CC2)cc1` it is -10.2%.
Consider `CCOC(=O)COc1cc(O)c2c(=O)cc(-c3ccccc3)oc2c1`, for which the inhibition was -2.55%.
For `CC1(C)CC(=O)C=C(c2ccc3ncccc3c2)C1` the value was -1.35%.
The figure for `COc1ccccc1C(=O)NC(CCSC)C(=O)N1CCN(C/C=C/c2ccccc2)CC1` (stereo not given) is -15.9%.
As to `COc1cc(N=Cc2c(O)[nH]c3ccccc23)cc(OC)c1OC`, the inhibition was 96.6% (active).
Turning to `COc1cc(OC)nc(NC(=O)CCl)n1`, the inhibition is 6.07%.
In the case of `CCc1ccccc1OCC(=O)Nc1ccc(C)c(S(=O)(=O)N2CCCCCC2)c1`, the inhibition is -0.917%.

Source of the values: PubChem BioAssay AID485317 (Broad Institute, 2010).
